Here are results for 11 molecules from PubChem BioAssay.

Experiment [1] is described as follows: compounds altering circadian rhythm period length – cell-based, LOPAC library, luminescence reporter (AID 2774).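 Note: values are relative to mean of DMSO wells on each plate.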 The note with it: circadian reporter cells, at 7 µM, actives lie on both sides.
The test system of experiment [2] is Hepatitis C virus NS3 helicase. Kind of experiment: blockers of NS3h binding to ssDNA – biochemical, fluorescence polarization, LOPAC1280 library, primary screen (AID 687035; in the data active = inhibition above about 37%). The conditions noted are these: Purified HCV NS3 helicase, Cy5-dT15 ssDNA binding fluorescence polarization; stronger effect = higher value; concentration not given here. On the technique in general: Polarisation of emitted light reports the rotation of a fluorescent probe.

A short description of experiment [3]: compounds altering Cy5-DNA-NS3h complex signal – biochemical, LOPAC1280, artefact control for HCV NS3 helicase inhibitor project (AID 687037). The note with it: Cy5-DNA-NS3h complex fluorescence interference counterscreen. A general note: A counterscreen serves to expose hits that act by an unwanted route or on another target.
A short description of experiment [4]: viability loss with induced miR-34 in A549 – imaging, A549 dox-inducible miR-34, nuclei and caspase counts, primary screen (AID 1347080;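 active = compounds whose cell count with miR-34 switched on is under 0.7 times the count with it off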). The note with it: A549 miR-34 inducible, Hoechst nuclei count, 48 h.
A short description of experiment [5]: blockers of cellular phospholipid synthesis – cell-based, LOPAC library, screen 4, primary screen (AID 1347384). The conditions noted are these: animal cells, phospholipid biosynthesis inhibition screen; at 10 µM.
The nature of experiment [6]: galactose survival enhancers in mitochondrial complex I cybrids – cell-based, galactose medium, ATP luminescence, primary screen (AID 1645843;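 active = z-score of at least 1.8 in each of two replicates, scored against plate mean and spread of sample wells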;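 note: positive z means more ATP and so rescue of galactose-driven cybrid death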). The note with it: complex I mutant cybrid cells, 72 h, stronger effect = higher value.
Where [7] appears, read: stronger effect = lower value, cell number ratio, induced over uninduced.
[8] abbreviates: measured here: relative caspase fold change +Dox/-Dox.
Where [9] appears, read: measured here: total cells with miR-34 induction, stronger effect = lower value.
[10] abbreviates: measured here: total cells without miR-34 induction.

Activity calls are given as the source filed them. Unless noted, the rule behind the calls is not given here.

Consider `O=C1CCC(c2ccc(-n3ccnc3)cc2)=NN1`, for which the period change in experiment [1] is -0.075 h (inactive). Besides, in experiment [2], the inhibition (commonly the relative decrease from the control value, in per cent) is -1% (inactive). The fluorescence ratio (interference) in experiment [3] was 1 (inactive). Moreover, the fold change was 1.07 (inactive) in experiment [4] (setting [7]) and 0.666 in experiment [4] (setting [8]). Also, the cell count worked out at 10200 in experiment [4] (setting [9]) and 9510 in experiment [4] (setting [10]). In experiment [5], the call was inactive. Moreover, in experiment [6], the z-score was -0.165 (inactive).

Consider `O=C(O)CCCC[C@@H]1CCSS1`, for which the period change in experiment [1] was 0.11 h (inactive). In experiment [2], the inhibition was 0% (inactive). Further, the fluorescence ratio (interference) in experiment [3] is 1 (inactive). Further, the values for the fold change in experiment [4] (setting [7]) and in experiment [4] (setting [8]) were 0.958 (inactive) and 0.931, respectively. The cell count in experiment [4] (setting [9]) was 9120; in experiment [4] (setting [10]), 9520. In addition, the call in experiment [5] was inactive. For the same molecule, the z-score in experiment [6] was 0.53 (inactive).

`CC(N)=NCCCC[C@@H](N)C(=O)O`: the period change in experiment [1] was 0.055 h (inactive). Further, the inhibition in experiment [2] is -4% (inactive). Also, the fluorescence ratio (interference) in experiment [3] is 0.9 (inactive). In addition, the figures for the fold change in experiment [4] (setting [7]) and in experiment [4] (setting [8]) were 1.08 (inactive) and 1.26, respectively. Besides, the cell count in experiment [4] (setting [9]) worked out at 11400; in experiment [4] (setting [10]) it was 10600. For the same molecule, the result in experiment [5] was inactive. The z-score in experiment [6] was 0.39 (inactive).

Regarding `CN1CC(O)C(O)C(O)C1CO` (centres undefined), the period change in experiment [1] was 0.06 h (inactive). Besides, the inhibition in experiment [2] is -3% (inactive). For the same molecule, the fluorescence ratio (interference) in experiment [3] was 1 (inactive). Besides, the results for the fold change in experiment [4] (setting [7]) and in experiment [4] (setting [8]) were 0.95 (inactive) and 1.01, respectively. Also, the cell count in experiment [4] (setting [9]) was 10300; in experiment [4] (setting [10]), 10800. Besides, in experiment [5], the outcome was inactive. In experiment [6], the z-score was 0.28 (inactive).

As to `C#CCn1c(=O)c2c(ncn2C)n(C)c1=O`, the period change in experiment [1] is -0.07 h (inactive). In addition, the inhibition in experiment [2] was -1% (inactive). The fluorescence ratio (interference) in experiment [3] is 1 (inactive). Besides, the fold change in experiment [4] (setting [7]) is 0.971 (inactive); in experiment [4] (setting [8]) it was 0.997. Further, the cell count in experiment [4] (setting [9]) came to 10100; in experiment [4] (setting [10]), 10400. For the same molecule, the call in experiment [5] was inactive. Further, in experiment [6], the z-score is 0.15 (inactive).

With `CCCCCCCCCC(=O)NC(CN1CCOCC1)[C@H](O)c1ccccc1` (some centres undefined), the period change in experiment [1] was 0.05 h (inactive). Further, the inhibition in experiment [2] is 2% (inactive). For the same molecule, in experiment [3], the fluorescence ratio (interference) is 1 (inactive). The fold change in experiment [4] (setting [7]) was 0.995 (inactive); in experiment [4] (setting [8]) it was 1.18. The cell count in experiment [4] (setting [9]) amounted to 7040; in experiment [4] (setting [10]), 7080. Also, the result in experiment [5] was inactive. In addition, the z-score in experiment [6] was -1.16 (inactive).

For the molecule `COC1=C(OC)C(=O)c2ccccc2C1=O`, the period change in experiment [1] was -0.205 h (inactive). In addition, in experiment [2], the inhibition is -1% (inactive). Further, the fluorescence ratio (interference) in experiment [3] is 1 (inactive). Also, the values for the fold change in experiment [4] (setting [7]) and in experiment [4] (setting [8]) were 1.45 (inactive) and 1.7, respectively. In addition, the figures for the cell count in experiment [4] (setting [9]) and in experiment [4] (setting [10]) were 1290 and 890, respectively. In experiment [5], the result was inactive. Also, the z-score in experiment [6] is -1.04 (inactive).

As to `OC[C@H]1NC[C@@H](O)[C@@H]1O`, the period change in experiment [1] was -0.11 h (inactive). In experiment [2], the inhibition was -3% (inactive). Also, in experiment [3], the fluorescence ratio (interference) is 1 (inactive). For the same molecule, the values for the fold change in experiment [4] (setting [7]) and in experiment [4] (setting [8]) were 0.888 (inactive) and 1.22, respectively. Besides, the cell count in experiment [4] (setting [9]) was found to be 8680; in experiment [4] (setting [10]) it was 9770. Besides, the molecule was called inactive in experiment [5]. The z-score in experiment [6] is 0.015 (inactive).

In the case of `c1cnc2c(c1)ccc1cccnc12`, the period change in experiment [1] is 0.09 h (inactive). Also, the inhibition in experiment [2] was -3% (inactive). In addition, the fluorescence ratio (interference) in experiment [3] was 1 (inactive). Besides, the fold change in experiment [4] (setting [7]) is 0.996 (inactive); in experiment [4] (setting [8]), 2.62. Moreover, the cell count was 2190 in experiment [4] (setting [9]) and 2200 in experiment [4] (setting [10]). The outcome in experiment [5] was inactive. Further, the z-score in experiment [6] is -1.21 (inactive).

As for `Nc1ncnc2c1ncn2C1CCCC1`, the period change in experiment [1] is 0.035 h (inactive). The inhibition in experiment [2] was -6% (inactive). In addition, in experiment [3], the fluorescence ratio (interference) is 0.9 (inactive). In addition, the fold change in experiment [4] (setting [7]) was 1.02 (inactive); in experiment [4] (setting [8]) it was 2.13. The cell count in experiment [4] (setting [9]) was determined as 10400; in experiment [4] (setting [10]), 10200. Moreover, the molecule was classed as inactive in experiment [5]. The z-score in experiment [6] is -0.07 (inactive).

On to `O=C(c1ccc2c(c1)OCCO2)N1CCCCC1`, for which the period change in experiment [1] was -0.22 h (inactive). In addition, in experiment [2], the inhibition was -1% (inactive). The fluorescence ratio (interference) in experiment [3] was 1 (inactive). Besides, the fold change in experiment [4] (setting [7]) is 1.07 (inactive); in experiment [4] (setting [8]), 1.38. For the same molecule, the cell count in experiment [4] (setting [9]) is 9110; in experiment [4] (setting [10]) it was 8530. Further, the molecule was called inactive in experiment [5]. For the same molecule, the z-score in experiment [6] was 0.315 (inactive).
